Source: the supplement of paper PMC10849652
Of roughly 7,900 targets only a part is listed; those with a hit were picked by preference. About 0.6% of all pairs of compound and target were hits. A number with no mark means an inactive call.

Assays:
Assay in all cases: log2 fold change, soluble protein after heating vs DMSO (PISA); higher = thermal stabilisation; K562 cells, 10 uM, 30 min; active = over 0.2 and 3.5 SD of the protein, either way, in both replicates (recomputed)
[1] = compound: CC[C@@H]1C(=O)N(C)c2cnc(Nc3ccc(C(=O)NC4CCN(C)CC4)cc3OC)nc2N1C1CCCC1
How it was run: (§1)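 Values are thermal stability changes relative to control samples and are taken from duplicates. They are stated as log2 fold changes. Before quantification by TMTpro 16plex LC-MS/MS with equalised channel sums, K562 cells at 2×10^6 cells/mL were treated with 10 μM compound for 30 min, heated in aliquots for 3 min across 48°C-58°C, pooled, extracted in PBS with 0.5% NP-40 at 4°C, and centrifuged at 21,000xg for 90 min to give the soluble supernatant.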

volasertib = compound: CC[C@@H]1C(=O)N(C)c2cnc(Nc3ccc(C(=O)N[C@H]4CC[C@H](N5CCN(CC6CC6)CC5)CC4)cc3OC)nc2N1C(C)C [volasertib]
How it was run: as §1

[2] = compound: CC[C@H](C)N1C=C(C2=C(C=C(C=C21)C3=CN=C(C=C3)N4CCNCC4)C(=O)NCC5=C(C=C(NC5=O)C)C)C
How it was run: as §1

epoxomicin = compound: CC[C@H](C)[C@@H](C(=O)N[C@@H]([C@@H](C)O)C(=O)N[C@@H](CC(C)C)C(=O)[C@]1(CO1)C)NC(=O)[C@H]([C@@H](C)CC)N(C)C(=O)C [epoxomicin]
How it was run: as §1

[3] = compound: CCn1c(C(=O)N(C2CC2)C2CC2)cc2c3c(ncn3C)c(Nc3cc(C)n(C)n3)nc21
How it was run: as §1

[4] = compound: CCn1cc(-c2ccnc3[nH]c(-c4cccc(CN(C)C)c4)cc23)c(-c2ccc(NC(=O)N(C)C)cc2)n1
How it was run: as §1

[5] = compound: CN(C)CC(=O)Nc1ccc2[nH]c(=O)c3ccccc3c2c1
How it was run: as §1

rosiglitazone = compound: CN(CCOC1=CC=C(C=C1)C[C@H]2C(=O)NC(=O)S2)C3=CC=CC=N3 (racemic) [rosiglitazone]
How it was run: as §1

[6] = compound: CN1C2=C(C3=C1C(=O)N(N=C3)CC4=CC(=CC=C4)N)SC(=C2)S(=O)C
How it was run: as §1

[7] = compound: CN1CCC(CNc2ccc3ncc(-c4cccc(OC(F)(F)F)c4)n3n2)CC1
How it was run: as §1

Sequence of UniProt Q9UKD1 (Q9UKD1 whole entry, looked up): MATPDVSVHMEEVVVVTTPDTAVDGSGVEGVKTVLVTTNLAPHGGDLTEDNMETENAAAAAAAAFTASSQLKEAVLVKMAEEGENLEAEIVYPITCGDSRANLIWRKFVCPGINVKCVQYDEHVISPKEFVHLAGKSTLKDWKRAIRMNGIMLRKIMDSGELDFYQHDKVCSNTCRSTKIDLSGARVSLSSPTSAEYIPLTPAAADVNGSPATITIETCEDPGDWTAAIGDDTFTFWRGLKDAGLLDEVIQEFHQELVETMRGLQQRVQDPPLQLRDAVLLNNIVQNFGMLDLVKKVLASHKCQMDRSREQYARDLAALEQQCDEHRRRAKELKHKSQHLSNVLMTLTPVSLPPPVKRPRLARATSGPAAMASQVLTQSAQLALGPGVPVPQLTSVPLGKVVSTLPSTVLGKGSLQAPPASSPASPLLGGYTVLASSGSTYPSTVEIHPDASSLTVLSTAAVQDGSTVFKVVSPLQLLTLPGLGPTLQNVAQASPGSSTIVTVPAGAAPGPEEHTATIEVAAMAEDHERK
Sequence of UniProt Q00403 (Q00403 whole entry, looked up): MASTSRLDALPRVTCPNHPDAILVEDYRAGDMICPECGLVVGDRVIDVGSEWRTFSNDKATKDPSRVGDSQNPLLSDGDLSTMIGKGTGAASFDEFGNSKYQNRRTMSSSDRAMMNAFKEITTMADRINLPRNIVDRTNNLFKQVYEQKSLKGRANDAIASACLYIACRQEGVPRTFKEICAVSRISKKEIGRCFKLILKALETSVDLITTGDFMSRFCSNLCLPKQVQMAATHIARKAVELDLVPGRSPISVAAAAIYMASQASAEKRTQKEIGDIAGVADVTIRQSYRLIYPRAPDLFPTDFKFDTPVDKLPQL
Sequence of UniProt Q9UBN7 (Q9UBN7 whole entry, looked up): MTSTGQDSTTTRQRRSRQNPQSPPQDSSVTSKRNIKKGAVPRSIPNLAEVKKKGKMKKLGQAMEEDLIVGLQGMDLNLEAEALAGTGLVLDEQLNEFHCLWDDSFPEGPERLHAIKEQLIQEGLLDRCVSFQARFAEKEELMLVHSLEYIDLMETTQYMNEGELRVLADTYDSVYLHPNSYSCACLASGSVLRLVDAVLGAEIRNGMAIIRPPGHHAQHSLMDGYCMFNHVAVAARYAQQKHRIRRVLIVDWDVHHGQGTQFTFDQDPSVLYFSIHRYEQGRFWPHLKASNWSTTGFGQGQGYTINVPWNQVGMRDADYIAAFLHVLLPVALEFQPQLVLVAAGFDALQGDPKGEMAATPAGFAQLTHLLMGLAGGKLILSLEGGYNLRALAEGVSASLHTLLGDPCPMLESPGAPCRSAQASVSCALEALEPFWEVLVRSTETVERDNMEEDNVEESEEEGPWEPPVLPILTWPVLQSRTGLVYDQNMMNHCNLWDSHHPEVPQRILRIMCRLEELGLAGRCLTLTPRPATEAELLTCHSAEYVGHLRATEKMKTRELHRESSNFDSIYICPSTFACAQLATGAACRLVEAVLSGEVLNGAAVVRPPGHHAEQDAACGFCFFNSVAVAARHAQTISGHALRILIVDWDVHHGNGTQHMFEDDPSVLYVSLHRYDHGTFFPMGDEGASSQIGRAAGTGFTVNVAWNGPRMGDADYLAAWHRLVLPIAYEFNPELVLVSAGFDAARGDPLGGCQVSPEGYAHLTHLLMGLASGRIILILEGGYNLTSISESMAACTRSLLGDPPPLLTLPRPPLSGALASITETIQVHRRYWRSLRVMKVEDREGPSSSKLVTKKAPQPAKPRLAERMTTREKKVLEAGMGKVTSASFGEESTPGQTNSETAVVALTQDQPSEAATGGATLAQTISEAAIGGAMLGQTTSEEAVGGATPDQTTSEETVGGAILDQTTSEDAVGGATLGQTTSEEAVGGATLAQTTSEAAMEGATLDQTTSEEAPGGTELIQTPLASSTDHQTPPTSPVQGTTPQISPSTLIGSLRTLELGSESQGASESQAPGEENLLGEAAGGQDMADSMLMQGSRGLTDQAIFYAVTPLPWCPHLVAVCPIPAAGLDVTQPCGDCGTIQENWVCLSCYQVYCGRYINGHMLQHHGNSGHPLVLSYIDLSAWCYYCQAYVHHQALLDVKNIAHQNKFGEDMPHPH
Sequence of UniProt P21333 (P21333 whole entry, looked up): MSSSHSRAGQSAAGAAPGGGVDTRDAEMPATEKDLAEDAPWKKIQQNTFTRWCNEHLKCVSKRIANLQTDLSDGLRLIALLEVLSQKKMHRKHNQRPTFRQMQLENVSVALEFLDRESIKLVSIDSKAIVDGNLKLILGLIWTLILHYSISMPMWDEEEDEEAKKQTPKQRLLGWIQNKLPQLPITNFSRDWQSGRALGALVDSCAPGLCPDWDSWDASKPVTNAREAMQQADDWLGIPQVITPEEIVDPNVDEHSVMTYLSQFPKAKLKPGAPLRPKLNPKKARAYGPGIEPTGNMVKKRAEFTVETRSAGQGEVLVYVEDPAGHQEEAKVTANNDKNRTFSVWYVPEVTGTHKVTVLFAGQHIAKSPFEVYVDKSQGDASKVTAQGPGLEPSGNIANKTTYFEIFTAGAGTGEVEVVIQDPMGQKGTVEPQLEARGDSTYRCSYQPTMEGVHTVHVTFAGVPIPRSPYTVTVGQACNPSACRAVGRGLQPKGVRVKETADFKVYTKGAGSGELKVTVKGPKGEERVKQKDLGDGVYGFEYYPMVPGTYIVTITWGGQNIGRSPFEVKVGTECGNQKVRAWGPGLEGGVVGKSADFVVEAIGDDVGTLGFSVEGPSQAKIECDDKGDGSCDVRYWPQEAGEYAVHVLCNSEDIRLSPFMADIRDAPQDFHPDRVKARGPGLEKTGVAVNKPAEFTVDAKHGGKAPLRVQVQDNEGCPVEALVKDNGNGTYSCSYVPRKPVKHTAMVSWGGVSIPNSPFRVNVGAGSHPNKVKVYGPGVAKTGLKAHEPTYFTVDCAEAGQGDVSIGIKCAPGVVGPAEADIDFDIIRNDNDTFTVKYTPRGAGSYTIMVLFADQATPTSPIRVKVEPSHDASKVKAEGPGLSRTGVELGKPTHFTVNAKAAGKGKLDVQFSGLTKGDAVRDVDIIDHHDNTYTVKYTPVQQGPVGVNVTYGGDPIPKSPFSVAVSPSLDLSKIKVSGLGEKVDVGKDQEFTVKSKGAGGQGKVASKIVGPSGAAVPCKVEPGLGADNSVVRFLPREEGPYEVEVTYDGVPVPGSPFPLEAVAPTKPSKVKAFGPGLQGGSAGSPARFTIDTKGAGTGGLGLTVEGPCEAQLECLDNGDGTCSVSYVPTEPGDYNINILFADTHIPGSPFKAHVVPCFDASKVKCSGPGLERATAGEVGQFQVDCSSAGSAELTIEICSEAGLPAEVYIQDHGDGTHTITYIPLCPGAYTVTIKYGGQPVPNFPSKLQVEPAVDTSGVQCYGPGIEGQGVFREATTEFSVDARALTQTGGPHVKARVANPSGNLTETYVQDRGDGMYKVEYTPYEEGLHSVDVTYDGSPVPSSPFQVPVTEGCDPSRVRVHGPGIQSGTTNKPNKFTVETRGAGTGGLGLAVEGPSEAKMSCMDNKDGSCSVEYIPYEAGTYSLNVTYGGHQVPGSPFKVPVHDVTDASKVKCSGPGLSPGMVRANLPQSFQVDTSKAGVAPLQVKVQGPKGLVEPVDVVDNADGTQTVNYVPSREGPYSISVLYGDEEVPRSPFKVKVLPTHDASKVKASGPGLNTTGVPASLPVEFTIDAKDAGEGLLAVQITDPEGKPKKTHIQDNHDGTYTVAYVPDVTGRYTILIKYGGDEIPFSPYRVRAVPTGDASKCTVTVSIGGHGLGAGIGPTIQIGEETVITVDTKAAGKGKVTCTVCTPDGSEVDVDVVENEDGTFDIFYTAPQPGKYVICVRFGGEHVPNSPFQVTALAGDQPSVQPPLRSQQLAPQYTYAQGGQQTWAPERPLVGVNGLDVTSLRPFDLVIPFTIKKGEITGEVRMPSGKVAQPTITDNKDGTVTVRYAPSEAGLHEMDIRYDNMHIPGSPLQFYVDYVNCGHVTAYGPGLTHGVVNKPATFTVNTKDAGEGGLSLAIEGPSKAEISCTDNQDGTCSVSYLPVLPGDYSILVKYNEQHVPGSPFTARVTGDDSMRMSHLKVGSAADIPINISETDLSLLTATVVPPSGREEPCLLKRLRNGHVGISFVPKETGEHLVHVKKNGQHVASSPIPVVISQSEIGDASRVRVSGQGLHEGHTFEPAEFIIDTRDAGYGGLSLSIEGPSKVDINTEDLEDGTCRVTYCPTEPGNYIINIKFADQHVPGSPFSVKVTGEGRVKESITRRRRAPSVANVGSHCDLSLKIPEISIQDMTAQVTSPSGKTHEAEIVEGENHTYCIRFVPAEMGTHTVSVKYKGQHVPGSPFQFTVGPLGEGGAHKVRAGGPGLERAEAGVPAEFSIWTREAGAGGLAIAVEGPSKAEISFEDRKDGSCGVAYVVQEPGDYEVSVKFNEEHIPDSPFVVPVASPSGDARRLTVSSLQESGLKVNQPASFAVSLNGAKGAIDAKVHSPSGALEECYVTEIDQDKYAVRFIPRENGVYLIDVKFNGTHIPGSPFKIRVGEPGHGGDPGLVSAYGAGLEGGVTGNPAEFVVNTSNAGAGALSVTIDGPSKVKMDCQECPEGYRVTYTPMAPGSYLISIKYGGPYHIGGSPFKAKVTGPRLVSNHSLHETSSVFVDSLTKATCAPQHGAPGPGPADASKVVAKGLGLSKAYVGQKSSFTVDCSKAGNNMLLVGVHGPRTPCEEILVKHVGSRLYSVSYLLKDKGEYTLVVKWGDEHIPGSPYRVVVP
Sequence of UniProt P52657 (P52657 whole entry, looked up): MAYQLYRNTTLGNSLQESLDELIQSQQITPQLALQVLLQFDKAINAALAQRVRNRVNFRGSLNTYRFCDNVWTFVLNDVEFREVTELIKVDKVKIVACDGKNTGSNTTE
Sequence of UniProt P30711 (P30711 whole entry, looked up): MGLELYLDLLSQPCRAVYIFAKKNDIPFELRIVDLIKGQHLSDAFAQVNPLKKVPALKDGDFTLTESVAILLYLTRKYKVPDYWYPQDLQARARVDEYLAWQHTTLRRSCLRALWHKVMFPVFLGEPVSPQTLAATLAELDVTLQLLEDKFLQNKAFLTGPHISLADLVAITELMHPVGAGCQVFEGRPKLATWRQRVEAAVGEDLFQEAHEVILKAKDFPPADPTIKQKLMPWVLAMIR

Row | Target | log2 fold change [1] | log2 fold change (volasertib) | log2 fold change [2] | log2 fold change (epoxomicin) | log2 fold change [3] | log2 fold change [4] | log2 fold change [5] | log2 fold change (rosiglitazone) | log2 fold change [6] | log2 fold change [7]
1 | HMGN2 (UniProt P05204) | -0.083 | 0.073 | -0.109 | -0.082 | 0.054 | -0.041 | -0.081 | -0.041 | 0.02 | 0.071
2 | HSPA8 (UniProt P11142) | 0.001 | 0.113 | -0.007 | 0.008 | 0.012 | -0.002 | -0.037 | -0.019 | -0.034 | 0.079
3 | GLYR1 (UniProt Q49A26) | 0.099 | 0.054 | 0.026 | -0.074 | -0.047 | 0.026 | -0.038 | -0.292 | -0.019 | 0.041
4 | FDPS (UniProt P14324) | -0.059 | -0.191 | 0.075 | 0.028 | -0.054 | -0.277 | 0.111 | 0.235 | -0.034 | -0.608 (active)
5 | FNTB (UniProt P49356) | 0.948 (active) | 0.707 (active) | 0.01 | 0.044 | -0.006 | -0.212 | 0.02 | 0.062 | -0.055 | -0.088
6 | HP1BP3 (UniProt Q5SSJ5) | 0.122 | 0.054 | -0.11 | -0.016 | -0.015 | 0.013 | 0.046 | -0.037 | 0.126 | 0.038
7 | FLNA (UniProt P21333) | -0.121 | -0.375 (active) | 0.078 | 0.063 | -0.074 | -0.004 | 0.029 | 0.019 | 0.052 | -0.12
8 | GMEB2 (UniProt Q9UKD1) | 0.05 | -0.282 (active) | 0.062 | 0.156 | -0.059 | -0.048 | 0.018 | 0.145 | -0.03 | -0.075
9 | H2AFX (UniProt P16104) | 0.002 | 0.214 | -0.096 | -0.237 | -0.01 | 0.279 | -0.213 | -0.101 | 0.501 | 0.082
10 | GTF2A2 (UniProt P52657) | 0.053 | 0.097 | -0.07 | 0.036 | 0.03 | 0.025 | -0.03 | 0.003 | -0.046 | -0.031
11 | HDAC6 (UniProt Q9UBN7) | 0.013 | 0.005 | 0.014 | -0.069 | -0.074 | -0.157 | 0.068 | -0.065 | 0.058 | -0.04
12 | GAGE12F (UniProt P0CL80) | 0.037 | 0.069 | -0.033 | 0.034 | -0.039 | -0.058 | -0.095 | 0.002 | -0.049 | -0.234
13 | HAT1 (UniProt O14929) | -0.185 | -0.313 (active) | 0.02 | 0.035 | 0.014 | -0.057 | -0.007 | 0.049 | -0.081 | 0.026
14 | GIGYF2 (UniProt Q6Y7W6) | -0.093 | -0.52 (active) | 0.02 | 0 | -0.046 | -0.039 | 0.032 | 0.069 | 0.021 | -0.221 (active)
15 | FHOD1 (UniProt Q9Y613) | 0.127 | -0.055 | 0.075 | -0.171 | -0.148 | 0.093 | -0.048 | 0.039 | 0.372 | -0.022
16 | GABARAPL1 isoform 2 (UniProt Q9H0R8) | -0.303 (active) | -0.186 | 0.035 | -0.029 | -0.037 | 0.007 | 0.034 | 0.03 | -0.135 | -0.187
17 | GUSB (UniProt P08236) | -0.104 | 0.067 | 0.354 | -0.053 | -0.151 | -0.026 | -0.001 | -0.041 | -0.028 | 0.001
18 | HNRNPUL2 (UniProt Q1KMD3) | 0.172 | 0.135 | -0.023 | -0.084 | -0.036 | 0.092 | -0.012 | -0.007 | 0.131 | -0.013
19 | GLUD2 (UniProt P49448) | 0.13 | 0.252 | 0.068 | -0.07 | 0.034 | -0.219 | 0.021 | 0.002 | -0.022 | 0.071
20 | HIP1 (UniProt O00291) | 0.027 | -0.23 | -0.095 | 0.085 | 0.005 | 0.031 | -0.045 | -0.007 | -0.063 | -0.148
21 | GNG5 (UniProt P63218) | 0.105 | 0.033 | -0.117 | 0.556 (active) | 0.059 | 0.004 | -0.07 | -0.045 | -0.014 | 0.144
22 | GTF2B (UniProt Q00403) | -0.076 | -0.323 (active) | 0.091 | 0.096 | -0.04 | -0.015 | 0.147 | 0.083 | -0.002 | -0.193
23 | GABPA (UniProt Q06546) | -0.017 | -0.304 (active) | 0.079 | 0.007 | -0.083 | -0.07 | 0.037 | 0.076 | -0.026 | -0.174
24 | GSTT1 (UniProt P30711) | 0.02 | -0.057 | -0.038 | 0.203 | -0.019 | 0.019 | -0.034 | -0.024 | -0.058 | -0.002
25 | FEN1 (UniProt P39748) | -0.073 | -0.037 | 0.086 | 0.109 | -0.13 | -0.174 | 0.155 | 0.17 | -0.057 | -0.283
26 | GSK3B isoform 2 (UniProt P49841) | 0.013 | -0.027 | -0.002 | 0.058 | -0.032 | -0.1 | -0.001 | 0.036 | -0.004 | 0.004
27 | HEATR5B (UniProt Q9P2D3) | -0.053 | -0.19 | 0.083 | -0.058 | -0.041 | 0.018 | -0.009 | 0.003 | -0.017 | -0.015
28 | GEMIN6 (UniProt Q8WXD5) | 0.109 | 0.148 | -0.052 | 0.093 | -0.017 | -0.019 | -0.039 | 0.071 | -0.087 | -0.048
29 | GNPAT (UniProt O15228) | -0.065 | -0.149 | -0.02 | 0.04 | 0.044 | -0.066 | -0.027 | 0.066 | -0.084 | -0.354 (active)
30 | HSPA8 (UniProt E9PK54) | 0.041 | 0.213 | -0.003 | -0.252 | 0.03 | 0.131 | -0.06 | 0.042 | 0.11 | 0.128
